Hits are enriched below; roughly 21% of the tested compounds scored in any of these assays.
Shiga toxin inh – inhibitors of Shiga toxin in Vero cells; Vero cells, Shiga toxin protein synthesis inhibition reporter; inhibition, % at 38.7 µM; actives 9.2% (n = 290,000); AID 2315; in the data active means inhibition mostly above about 28%, no sharp cut-off; inactive means mostly below about 43%; further: 0% is about no effect
AMA1-RON2 inh – inhibitors of Plasmodium falciparum AMA1-RON2 interaction. AlphaScreen AMA1-biotinylated RON2 peptide binding. Potency, µM (doses to about 58.2 µM), without a hit: top-dose activity change, negative = inhibition, actives largely listed as inhibitors. actives 0.2% (n = 360,000). AID 720542;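 further: potency means the concentration at half of the fitted maximal effect; 0% = vehicle wells and -100% = peptide control; nearly all actives have a fitted effect of over 45% in size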
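AMA1 (3D7) with his tag at 25 nM final met compounds first, then biotinylated RON2 peptide at 25 nM; detection used donor plus acceptor beads, 10 µg/mL apiece, read by AlphaScreen after 30 min at room temperature.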
Pf growth 48h – inhibits P. falciparum growth in the first generation, 48 h; Potency, µM (highest dose often 28.7 µM), for inactives: at the top dose activity change, negative = inhibition, hits mostly inhibitors; P. falciparum luciferase growth in erythrocytes, 48 h; actives 5.9% (n = 310,000); AID 504832; further: potency means the concentration at half of the fitted maximal effect; on the % scale 0 is the no-effect control and ±100 the full control effect
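Luciferase-expressing parasites in RBCs, 2% Hct / 0.1% parasitemia final; RPMI 1640 + 0.5% Albumax; 37 C, 5% CO2, one generation; luminescence read-out, lower signal = inhibition.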
HCV inhibitor – HCV inhibition | Huh7.5.1 HCVcc-Cre infection, luciferase reporter, 44 h | actives 3.4% (n = 340,000) | Potency, µM (titrated, usually from 41.8 µM), for the others: at the top dose activity change, negative = inhibition, most hits filed as inhibitors | AID 651820; further: potency means the concentration at half of the fitted maximal effect; on the % scale 0 is the no-effect control and ±100 the full control effect
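Infectious HCVcc-Cre (~0.5 moi) was added to cells just after compound, with cells seeded 4 h earlier at 1,000 per well. Luciferase activity after 44 h culture reported infection; substrate was incubated 15 min at room temperature before reading.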
Cycloheximide cs – affects cycloheximide protein synthesis inhibition readout, counter-screen. actives 12% (n = 300,000). cell reporter, cycloheximide protein synthesis inhibition counterscreen. AID 2314. max response, %; in the data active means max response mostly above about 13%, no sharp cut-off; inactive means mostly below about 14%; further: read at 38.3 µM for the half of the compounds with a filed dose; 0% is about no effect
Pf growth 96h – inhibits malaria parasite growth, 96 h | P. falciparum luciferase reporter growth, 96 h | Potency, µM (titrated, usually from 28.7 µM), without a hit: top-dose activity change, negative = inhibition, hits mostly inhibitors | actives 6.9% (n = 320,000); further: potency means the concentration at half of the fitted maximal effect; on the % scale 0 is the no-effect control and ±100 the full control effect
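P. falciparum expressing integrated firefly luciferase, in erythrocytes at 2% hematocrit, 0.05% parasitemia, incubated with compounds 96 h at 37 C, 5% CO2. Growth inhibition read as loss of luminescence; two-generation exposure targets delayed-death apicoplast inhibitors.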
* marks the source's active call; other numbers are inactive results; ? = inconclusive; / = no result shown; ! = a repeat was not active; [ ] = remark or other dose. Unless noted, the call rests on the fitted dose curve; in most records, active means well fitted curve in the direction sought with a large enough effect; inconclusive means small, poorly fitted or top-dose-only effect, or another doubt; inactive means no such curve, though single readings can be large; an effect the other way counts as inactive or inconclusive.

SMILES | Shiga toxin inh | AMA1-RON2 inh | Pf growth 48h | HCV inhibitor | Cycloheximide cs | Pf growth 96h
CC1CCN(S(=O)(=O)c2ccc(C(=O)NCc3ccc4c(c3)OCO4)cc2)CC1 | -14 | -13% | 4% | -26% | -1 | /
CCCCN(C=O)c1c(CC)nc2c(OCc3ccccc3C)cccn12 | / | -16% | / | / | / | /
O=C(C(=O)N1CCCc2ccccc21)N1CCCc2ccccc21 | -10 | -1% | 2% | 12% | 1 | ?
O=C(CN1CCN(C(=O)C2CCCO2)CC1)Nc1ccc(Cl)cc1 (stereo unspecified) | -6 | 7% | 29% | / | -2 | -16%
CCN(CC)CCCNC(=O)c1cc(-c2ccc(Cl)c(Cl)c2)on1 | -7 | -9% | 10µM* | 1.4µM* | -3 | -21%
O=C(Cn1c2[n+](c3ccc(C(F)(F)F)cc31)CCCCC2)Nc1ccc(Br)cc1 | 30 | 10% | 10µM* | 6% | 11 | 10µM*
O=C(NCc1cccs1)C1C(=O)Nc2ccccc2C(=O)N1C1CCCC1 (stereo unspecified) | / | 4% | / | / | / | /
C=CCN(c1ccccc1OC)S(=O)(=O)c1cccc(C(=O)NCC(c2ccc(OC)cc2)N2CCCC2)c1 (stereo unspecified) | / | 7%[11.6 µM] | / | ? | / | /
CCOC(=O)N1CCN(S(=O)(=O)N2CCCC(C(=O)NCc3cccc(OC)c3)C2)CC1 (stereo unspecified) | -2 | -7% | -18% | -10% | -1 | 6.6µM*
Cc1ccc(-c2cc(C(=O)NC3=NCCS3)c3cc(Br)ccc3n2)o1 | -9 | / | 9.3µM* | -4% | -2 | -7%
Cc1cccc(-c2cc(C(=O)NCCCn3ccnc3)c3ccccc3n2)c1 | 27 | / | ? | / | -4 | ?
Cc1nnc(NC(=O)COc2ccc3c(C)cc(=O)oc3c2)s1 | -13 | -1% | / | 5% | 1 | 42%
O=C(NC1CC1(c1ccccc1)c1ccccc1)c1ccccc1 (stereo unspecified) | / | 18% | / | 7% | / | /
CCN1CCCc2cc(CN(CCN3CCOCC3)C(=S)Nc3cccc(OC)c3)ccc21 | 8 | -14% | ? | -12% | -6 | ?
CC(C)(C)c1csc(NC(=O)c2cccnc2)n1 | 17 | 0% | ? | 0% | 13* | 15µM*
COc1ccc(N2CCN(S(=O)(=O)CCNC(=O)C3CC3)CC2)cc1 | / | -9% | -14% | -4% | / | -2%
COc1cc(OC)c(NS(=O)(=O)c2cc3[nH]c(=O)c(=O)[nH]c3cc2C)cc1Cl | -6 | -4% | ? | 12% | 20 | ?
CCOC(=O)COc1cc(OCC(=O)OCC)c2c3c(c(=O)oc2c1)CCCC3 | -4 | -8% | -30% | -9% | -2 | ?
Cc1nc2c(-c3ccc(F)cc3)c(C)nn2c(C)c1CCC(=O)Nc1ccccc1F | -7 | 3% | ? | -14% | -4 | 9.3µM*
COc1cccc(-c2nn(Cc3ccccc3)cc2C(=O)O)c1 | 25 | 6% | -1% | -10% | 3 | 10%
COc1cc(C(CC(=O)N2CCOCC2)c2c(OC)cc(OC)c3c(-c4ccccc4)cc(=O)oc23)cc(OC)c1OC (stereo unspecified) | 5 | / | / | / | 15 | /
COc1ccc2c(c1)CCc1c(C(=O)NC3CCCCC3)noc1-2 | 59* | -3% | 176% | ? | 45* | 5%
CCOC(=O)[C@@H]1[C@H]2COc3ccc(Br)cc3[C@@H]2N2C(=O)N(c3ccc(C(F)(F)F)cc3)C(=O)[C@]12C | -2 | -5% | ? | 3% | 1 | ?
O=c1[nH]c(C2CCN(S(=O)(=O)c3cccc([N+](=O)[O-])c3)CC2)nc2c1nnn2Cc1ccccc1 | -11 | -16% | 8.3µM* | 7% | -1 | 43%
COCCCNC(=O)CNC(=S)N(Cc1ccccc1)Cc1cccnc1 | -9 | -5% | 36% | 10% | -3 | 10µM*
SMILES | Shiga toxin inh | AMA1-RON2 inh | Pf growth 48h | HCV inhibitor | Cycloheximide cs | Pf growth 96h
C/C(=N/NS(=O)(=O)c1ccc(C)cc1)c1c(O)c2ccccc2oc1=O | -1 | 6% | 2% | 6% | 0 | -3%
COc1ccc(-c2csc(NC(=S)NC(=O)/C=C/c3ccco3)n2)cc1Br | -4 | -4% | 10µM* | -27% | -1 | ?
COc1ccc(Cl)cc1NC(=O)CN(C)CC(=O)Nc1cccc(S(=O)(=O)N2CCCC2)c1 | / | 27% | ? | ? | / | 3.3µM*
O=C(c1ccc(C(F)(F)F)cc1)N1CCC(=O)N(C(COCc2ccccc2)Cc2ccccc2)CC1 (stereo unspecified) | -2 | -4% | ? | 1%[8.37 µM] | 2 | 8.3µM*
CSc1ccccc1NC(=O)Nc1ccccc1 | 91* | 5% | 105% | -12% | 25* | 9%
CC(=O)OC1(C)C=Cc2ccccc2C1=NS(=O)(=O)c1ccccc1 (stereo unspecified) | / | -17% | / | / | / | /
COC(=O)Cn1c(=NC(=O)c2sc3ccccc3c2Cl)sc2cc(S(N)(=O)=O)ccc21 | -2 | 3% | 2% | ? | -1 | 37%
C=CCN1C(=O)C2(NNc3ccccc3O2)c2ccccc21 (stereo unspecified) | -20 | -16% | / | 3% | 6 | 12µM*
COc1ccccc1CN1CCC(CNS(=O)(=O)c2cc(-c3onc(C)c3C)ccc2OC)CC1 | -7 | -10% | 12µM* | 10µM* | -5 | ?
Cc1cnc(NC(=O)c2cc3c(C)nn(-c4ccccc4)c3s2)s1 | 12 | 24% | 6.6µM* | ? | 8 | ?
CC(C)(C)c1cc(C(C)(C)C)c2oc(=O)c(-c3nc4ccc(C(=O)O)cc4[nH]3)cc2c1 | / | / | ? | / | / | -2%
Cc1ccc(/C=N/n2c(C3CCCCC3)n[nH]c2=S)cc1 | 4 | 100% | ? | 0% | 0 | ?
CC1CCc2c(C(=O)Nc3nccs3)csc2C1 (stereo unspecified) | 69* | -13% | ? | -5% | 37* | ?
CCOc1ccc2nc(SCC(=O)c3ccccc3)sc2c1 | 91* | 88% | / | -1% | 43* | 39%
Cc1ccc2nc(-c3ccc(N4C(=O)CC(N5CCN(CCO)CC5)C4=O)cc3)sc2c1 (stereo unspecified) | 68* | 4% | 78% | ? | 37* | 88%
CO/N=C\CC(=O)Nc1ccc(Cl)cc1Cl | 46 | 1% | 25% | -26% | 21* | 56%
Cc1nc2sc(C(N)=O)c(N)c2c(C)c1CC(=O)c1ccccc1 | 92* | 30% | 33% | -9% | 30* | -34%[5.75 µM]
CCN1CCN(c2ccc(S(=O)(=O)N3CCOCC3)cc2NC(=O)/C=C/c2ccc(C)cc2)CC1 | / | 11% | -98% | -21% | / | ?
